# HCV inhibitor = inhibitors of hepatitis C virus infection. Huh7.5.1 HCVcc-Cre infection, luciferase reporter, 44 h. Potency, µM (titrated, usually from 41.8 µM), for the others: at the highest dose activity change, negative = inhibition, actives largely listed as inhibitors. 340,000 compounds, 3.4% hits; also: potency is read from the fitted curve at half-maximal effect
#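 Cells (1,000/well) were plated 4 h before compound, then infected with HCVcc-Cre virus (~0.5 moi). After 44 h further culture, infection was read as luciferase luminescence following a 15 min substrate incubation at room temperature.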
# Giardia FBPA inh = blocks Giardia fructose-bisphosphate aldolase activity; 290,000 compounds, 0.71% hits; purified Giardia FBPA; A8B2U2; Potency, µM (top dose mostly 59.6 µM), without a hit: top-dose activity, negative = inhibition, hits mostly inhibitors; also: potency is read from the fitted curve at half-maximal effect; nearly all actives have a fitted effect of over 55% in size
# Target sequence (A8B2U2 whole entry, looked up): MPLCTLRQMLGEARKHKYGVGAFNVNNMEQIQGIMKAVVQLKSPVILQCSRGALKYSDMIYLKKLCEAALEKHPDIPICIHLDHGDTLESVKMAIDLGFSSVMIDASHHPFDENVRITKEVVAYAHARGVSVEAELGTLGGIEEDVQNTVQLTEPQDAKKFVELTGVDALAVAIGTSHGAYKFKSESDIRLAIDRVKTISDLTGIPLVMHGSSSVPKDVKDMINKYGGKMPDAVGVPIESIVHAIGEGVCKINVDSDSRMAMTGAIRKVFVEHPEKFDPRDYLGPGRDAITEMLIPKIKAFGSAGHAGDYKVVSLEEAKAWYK
#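 40 nM FBPA preincubated 10 min at RT with compound (up to 57.5 uM final), then substrate plus GAPDH/TPI/NAD/arsenate coupling and diaphorase/resazurin added. Fluorescence read after 20 min at RT, 525/598 nm.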
# HCMV inh = inhibitors of human cytomegalovirus; AID 1259415; activity change, negative = inhibition, % at 57.5 µM; 410,000 compounds, 4.5% hits; HFF cells, HCMV-luciferase reporter, 72 h; stronger effect = lower value; in the data active = activity change below about -60%; inconclusive = no clear call, values can overlap the other calls; inactive = above about -39%
#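 After 16 h attachment at 37C, HFF cells received test compound and HCMV-luciferase (1 PFU/cell); reporter luminescence read 72 h later, data normalized against buffer-only and known inhibitor Salinomycin.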
# FMDV antiviral = foot and mouth disease virus antiviral activity | FMDV antiviral cell-based qHTS | Potency, µM (series often up to 57.9 µM), inactives show at the highest dose activity change, negative = inhibition, actives largely listed as inhibitors | 410,000 compounds, 1.2% hits | AID 1159524; calls by dose curve; tested in HEK293T cells; also: read-out not given here; potency is read from the fitted curve at half-maximal effect; nearly all actives have a fitted effect of over 45% in size
# LASV entry inh = Lassa virus entry inhibition | Lassa virus pseudotype entry inhibition, cell reporter | 300,000 compounds, 1.2% hits | AID 540256 | Potency, µM (highest dose often 37.9 µM), for inactives: top-dose activity change, negative = inhibition, most hits filed as inhibitors; calls by dose curve; tested in HEK293 cells; also: potency is read from the fitted curve at half-maximal effect; nearly all actives have a fitted effect of over 50% in size
# Marburg entry inh = Marburg virus entry inhibition | Marburg virus pseudotyped entry inhibition, cell reporter | Potency, µM (titrated, usually from 37.8 µM), without a hit: at the highest dose activity change, negative = inhibition, usual class: inhibitors | 300,000 compounds, 1.8% hits | AID 540276; calls by dose curve; tested in HEK293 cells; also: potency is read from the fitted curve at half-maximal effect
# Starred values were filed as active, the others as inactive; ? = inconclusive; nt = no result shown; [ ] = another dose, or the depositor's remark. This is a sample that favours compounds with a hit; in the whole collection about 8.3% have one here. Unless noted, calls follow the shape of the dose curve; as a rule, active = well fitted curve in the direction sought with a large enough effect; inconclusive = small, poorly fitted or top-dose-only effect, or another doubt; inactive = no such curve, though single readings can be large; an effect the other way counts as inactive or inconclusive. % is scaled to controls: 0 for no effect and ±100 for the full control effect.
SMILES,HCV inhibitor,Giardia FBPA inh,HCMV inh,FMDV antiviral,LASV entry inh,Marburg entry inh
CCN(CC)CC#CCC(O)(c1ccccc1)c1ccc(Br)cc1 (stereo unspecified),10µM*,1%,-62*,-21%,?,23µM*
CCn1c(NCc2ccc(OC)c(OC)c2)nc2ccccc21,nt,nt,-28,-10%,-8%[46.1 µM],?
Cc1ccc(NC(=O)Cn2cc(C(=O)c3ccccc3)c3ccccc32)cc1,nt,nt,-91*,?,?,?
CCOC(=O)C(C(=O)OCC)C(C(=O)OCC)N1CCOCC1 (stereo unspecified),?,-10%,-105*,32µM*,11%,?
COC(=O)C(NS(=O)(=O)CCl)C(C)C (stereo unspecified),nt,5%,nt,nt,nt,nt
CC(C)c1cc(Br)ccc1OCCCN1C(=O)NC(C)(C)C1=O,13µM*,-5%,-28,?,?,3%
COc1ccc(C2=CC(=O)N(CCC(N)=O)C2)cc1,nt,nt,13,nt,nt,nt
Cc1cccn2c(=O)c(C=NCc3ccco3)c(Nc3ccc(SC(F)F)cc3)nc12,?,2%,-3,-22%,9.2µM*,?
O=C(CCS(=O)(=O)c1cccs1)Nc1ccc(C(=O)Nc2ccccc2F)cc1,nt,nt,46,-8%,11%[46.1 µM],-1%[46.1 µM]
CCc1ccc(NC(=O)C2CCN(S(=O)(=O)c3ccc4c(c3)CC(C)N4C(C)=O)CC2)cc1 (stereo unspecified),2.8µM*,-8%,-93*,16µM*,nt,nt
Cc1cccc(Cn2c(=O)n(-c3cc(C)cc(C)c3)c(=O)c3oc4ccccc4c32)c1,nt,nt,-25,-18%,1%[46.1 µM],nt
Cc1ccc(NC(=O)Cn2c(=O)ccc3cc(S(=O)(=O)N4CCCC4)ccc32)cc1N(C)C,nt,nt,-1,-14%,0%[46.1 µM],nt
CCC(=O)NC(c1ccco1)c1cc(Cl)c2cccnc2c1OC (stereo unspecified),nt,nt,-4,0%,nt,nt
Fc1ccc(-c2ncn(C3CCNCC3)c2-c2ccnc(Oc3ccc(Oc4ccccc4)cc3)n2)cc1,nt,nt,nt,nt,13µM*,nt
CCOCCCn1c(=N)c(C(=O)NCc2cccnc2)cc2c(=O)n3cc(C)ccc3nc21,nt,nt,-67*,-14%,-3%[46.1 µM],5%[46.1 µM]
Cc1ccc(-c2cc(C(=O)NCCc3ccccc3)c3ccccc3n2)cc1C,nt,nt,11,-4%,4%[46.1 µM],nt
COc1ccc(CN2CCCC(C(=O)c3ccccc3SC)C2)cc1O (stereo unspecified),-7%,-4%,-21,-2%,nt,nt
Cc1ccc(C(=O)NN=C2CCCCCC2)s1,8%,-14%,?,40%,nt,nt
CCN(CC)S(=O)(=O)c1cc(NC(=O)CSCc2c(C)noc2C)ccc1C,?,nt,-17,-15%,2.8µM*,?
c1ccc(CNc2nc(NCCOc3ccccc3)c3sccc3n2)cc1,nt,nt,-33,?,nt,nt
COc1ccc(/C=C2\Cc3ccccc3C2=O)cc1OC,-15%,0%,?,43%,nt,nt
Cc1ccc(C(=O)NNC(=O)CSc2nnc3c(n2)[nH]c2ccc(C)cc23)cc1,-6%,-2%,nt,nt,-24%,-13%
CNCCC(Oc1ccccc1OC)c1ccccc1 (stereo unspecified),?,2%,-16,-19%,?,18µM*
COc1ccccc1Cc1c(-c2ccco2)nc2c(C)cc(Br)cn12,nt,nt,nt,14µM*,nt,nt
CCCCNC(=O)C(C1CCCCC1)N(CCN(C)C)C(=O)CCCN1C(=O)NC(c2ccc(-c3ccccc3)cc2)C(C(=O)OCc2ccccc2)=C1C (stereo unspecified),10µM*,nt,nt,nt,nt,nt
SMILES,HCV inhibitor,Giardia FBPA inh,HCMV inh,FMDV antiviral,LASV entry inh,Marburg entry inh
O=C(c1cc(C2CC2)nc2ccc(Br)cc12)N1N=C(C(F)F)CC1(O)C(F)F (stereo unspecified),?,0%,-73*,?,?,?
Cc1ccc(-c2cc(C(=O)N(Cc3ccc(C(C)(C)C)cc3)Cc3ccco3)no2)cc1,nt,nt,46,-11%,5%[46.1 µM],-25%[46.1 µM]
Cc1ccc(C(=O)COC(=O)c2cc(-c3cccs3)nc3ccccc23)cc1,nt,nt,21,63%,-34%[46.1 µM],17%[46.1 µM]
C/C(=N\NC(=O)c1cc2ccccc2cc1O)c1ccccn1,3.2µM*,nt,-99*,?,?,?
COc1ccc(OC)c(NC(=O)CSc2c3c(nc4ccccc24)CCCC3)c1,nt,nt,-27,?,?,10%[46.1 µM]
COC(C(=O)Nc1ccc(S(=O)(=O)N2CCCCC2)cc1)c1ccccc1 (stereo unspecified),-29%,-1%,-16,12%,3%,16%
Cc1ccc2c(c1)c1c(n2C)C(=O)CCC1,4µM*,2%,-7,4%,5%,10%
O=C(Nc1nc2ccc3ccccc3c2s1)c1ccc(N2CCCCC2)c([N+](=O)[O-])c1,7%,-1%,?,-15%,5%,-5%
Cc1ccc(C(=O)N/N=C/c2ccc(-c3ccccc3[N+](=O)[O-])o2)cn1,-8%,?,-64*,-25%,18%,5%
COCCNc1nc(Nc2ccc(C)cc2C)c2sccc2n1,nt,nt,-76*,?,nt,nt
C=CC[C@@H]1C=C[C@H](ON=C(C)CCN2CCCc3nc(C)c(C)cc32)[C@H](CO)O1,nt,nt,nt,nt,nt,23%[14.2 µM]
COc1cc(NC(=O)CSc2nc(-c3ccco3)cc(C(F)(F)F)n2)cc(OC)c1OC,nt,nt,?,?,-21%[46.1 µM],-11%[46.1 µM]
Cc1cc(C(=O)OC(C)C(=O)Nc2nc(-c3ccccc3)cs2)c(C)o1 (stereo unspecified),?,3%,-8,nt,13µM*,?
CCOC(=O)c1c(C)[nH]c(C(=O)N/N=C\c2ccccc2Cl)c1C,?,-1%,-99*,-17%,?,-27%
Cc1ccccc1Cn1c(=O)n(CCCCC(=O)NCCc2ccccc2)c(=O)c2ccccc21,nt,nt,1,-8%,0%[46.1 µM],-23%[46.1 µM]
CCOc1ccccc1N1CCN(C(=O)c2ccc(Cl)c(S(=O)(=O)N3CCCCC3)c2)CC1,10µM*,nt,-38,32µM*,?,?
Nc1cc2[nH]c(=O)c3ccccc3c2cc1Br,?,nt,1,-2%,9%,?
O=C(Nc1cc(S(=O)(=O)Nc2ccccc2Cl)ccc1O)c1cc2c(s1)CCCC2,-6%,5%,-35,33%,nt,nt
C=CCO[C@@H]1C=C[C@@H](c2ccccc2)O[C@@H]1COC,nt,nt,nt,nt,nt,18%[14.2 µM]
CSc1ncc(Cl)c(C(=O)Nc2ccc(NC(C)=O)cc2)n1,-2%,3%,0,-12%,-21%[46.1 µM],-12%[46.1 µM]
Cc1ccc(S(=O)(=O)N(C)C)cc1NC(=O)C(C)N(C)Cc1sccc1C (stereo unspecified),7.1µM*,nt,-61*,16µM*,nt,?
CC(=O)N1c2ccc(C)cc2Sc2c1ccc1ccccc21,-10%,nt,-61*,-23%,?,?
COc1cc(CNC(C)(C)CO)ccc1OCC(=O)Nc1ccc(Br)cc1,13µM*,-2%,-14,-2%,-1%,?
Cn1cccc1C(=O)OCC(=O)Nc1ccc2c(c1)OCCO2,-7%,nt,132,-28%,7.1µM*,6.3µM*
